DT40 TDP1 no CPT – qHTS for Inhibitors of human tyrosyl-DNA phosphodiesterase 1 (TDP1): qHTS in cells in absence of CPT. DT40 Tdp1-/- hTDP1 cells, no CPT, ATP luminescence, 48 h. Potency, µM (series often up to 46.2 µM), most hits filed as inhibitors. actives 15% (n = 420,000); note: nearly all actives have a fitted effect of over 55% in size
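No-CPT arm: Tdp1-/-;hTDP1 DT40 cells (400/well) plus compounds, incubated ≥48 hr at 37 °C. Readout CellTiter-Glo luminescence.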
TDP1 inh – blocks human tyrosyl-DNA phosphodiesterase 1; Q9NUW8; recombinant TDP1, AlphaScreen DNA substrate cleavage; Potency, µM (doses to about 130 µM), usual class: inhibitors; actives 0.28% (n = 350,000); note: nearly all actives have a fitted effect of over 40% in size
Target sequence (Q9NUW8 whole entry, looked up): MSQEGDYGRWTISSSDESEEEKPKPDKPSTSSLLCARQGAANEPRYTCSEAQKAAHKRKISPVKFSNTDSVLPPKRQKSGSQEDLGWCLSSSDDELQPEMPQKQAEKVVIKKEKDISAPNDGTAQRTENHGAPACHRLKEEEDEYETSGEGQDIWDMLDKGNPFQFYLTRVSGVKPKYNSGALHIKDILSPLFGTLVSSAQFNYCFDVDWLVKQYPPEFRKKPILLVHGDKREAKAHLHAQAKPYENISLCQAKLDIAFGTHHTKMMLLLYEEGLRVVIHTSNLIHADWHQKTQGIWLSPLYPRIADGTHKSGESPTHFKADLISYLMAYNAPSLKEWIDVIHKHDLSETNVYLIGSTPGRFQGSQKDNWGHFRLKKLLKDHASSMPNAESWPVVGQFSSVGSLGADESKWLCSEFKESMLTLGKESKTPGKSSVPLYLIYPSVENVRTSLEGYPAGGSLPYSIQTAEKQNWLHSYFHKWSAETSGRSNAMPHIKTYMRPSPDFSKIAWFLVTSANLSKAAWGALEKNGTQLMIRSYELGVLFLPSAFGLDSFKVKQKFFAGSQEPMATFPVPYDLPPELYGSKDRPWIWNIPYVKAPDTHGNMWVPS
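Tdp1 1 nM final; 15 min RT w/ cpd; substrate 15 nM, 5 min; beads 10 ug/ml, 10 min; AlphaScreen read. Neg ctrl: no enzyme.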
DT40 TDP1 CPT – DT40-hTDP1 cell growth loss with CPT; Potency, µM (top dose mostly 46.2 µM), most hits filed as inhibitors; chicken DT40 Tdp1-/-;hTDP1 cells + 20 nM CPT, ATP luminescence, 48 h; actives 12% (n = 420,000); note: nearly all actives have a fitted effect of over 55% in size
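Cell growth measured by CellTiter-Glo luminescence after a minimum 48 h, 37 C compound exposure with 20 nM CPT in Tdp1-knockout DT40 cells stably expressing hTDP1, seeded 400/well; qHTS titration format.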
IL-1B inflam inh – blocks inflammasome-driven IL-1 beta release; THP-1 LPS/ATP IL-1B secretion, AlphaLISA, 16 h; stronger effect = lower value; activity change, % at 57.5 µM; actives 4.7% (n = 360,000); AID 743279; in the data active = activity change below about -50%; inconclusive = mostly about -30% to -49%
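THP-1 cells pretreated 1 hr with compounds (up to 57.5 uM final), then stimulated with LPS (250 ng/mL final) plus ATP (1.25 mM final); secreted IL-1B measured by AlphaLISA after 16 hr, decreased signal indicating inhibition.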
HepG2 viability – counter-screen for TGF-b inhibitors: cytotoxicity in HepG2 cells; Potency, µM (highest dose often 46.1 µM), usual class: cytotoxic; HepG2 CAGA-GFP viability, ATP luminescence, 18 h; actives 0.76% (n = 410,000); AID 588856
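CellTiter-Glo luminescence gave cytotoxicity after 18 hours at 37 degrees C. The cells were HepG2 CAGA-GFP in 1% FBS DMEM, stimulated with 500 pg/mL TGF-beta after compound addition. %Activity was normalised to no-cell wells (complete cell-killing) and DMSO (no toxicity), and curves were fitted and classified.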
TGFb SMAD3 inh – TGF-b pathway inhibition | HepG2 CAGA-GFP TGF-b/SMAD3 reporter, GFP fluorescence, 18 h; TGF-beta stimulated, 500 pg/mL final | Potency, µM (titrated, usually from 46.1 µM), hits mostly inhibitors | actives 1.2% (n = 410,000) | AID 588855; note: nearly all actives have a fitted effect of over 65% in size
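Read-out: total well GFP (ex488/em500-530) summed from mean per-cell fluorescence. Cells: HEPG2 CAGA-GFP, 1% FBS DMEM, 18 h at 37 degrees C with 500 pg/mL final TGF-beta. Unstimulated wells served as the full-inhibition control; stimulated DMSO wells = 0%.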
Hits are given with their value; . = inactive; ? = inconclusive; / = no result given; [ ] = another dose, or the depositor's remark. Sampled rows, rich in hits. Any-hit rate of the full collection: about 19%. Unless noted, calls come from the whole dose curve; as a rule, active = well fitted curve in the direction sought with a large enough effect; inconclusive = small, poorly fitted or top-dose-only effect, or another doubt; inactive = no such curve, though single readings can be large; an effect the other way counts as inactive or inconclusive.

SMILES	DT40 TDP1 no CPT	TDP1 inh	DT40 TDP1 CPT	IL-1B inflam inh	HepG2 viability	TGFb SMAD3 inh
Cc1cccc(NC(=O)C2CCN(c3nccc(C)n3)CC2)c1	.	.	.	.	.	.
CC1=NN(C(=O)c2c(Br)c(C)nn2C)C(O)(C(F)(F)F)C1 (centres undefined)	1µM	.	1.2µM	.	.	.
CN(C(=O)c1cc2c(s1)-c1ccccc1S(=O)(=O)C2)c1ccccc1	23µM	/	12µM	.	.	.
CN(Cc1ccccc1)c1ccc(/C=C/c2nc3ccccc3s2)cc1	0.1µM	/	0.32µM	/	.	?
NC(CCc1ccccc1)c1csc(Nc2nncc3ccccc23)n1 (centres undefined)	20.6µM	/	20.6µM	?	.	?
Cc1ccc2cc(CN(Cc3nnnn3C3CCCC3)C3CCCCC3)c(=O)[nH]c2c1C	.	.	.	.	.	.
CCOC(=O)CSc1nc2ccc(NC(=O)CSc3nnnn3Cc3ccccc3)cc2s1	.	.	.	.	.	.
O=C(Nc1cccc(C(=O)Nc2ccccc2F)c1)c1ccccc1	23µM	/	?	.	.	.
CCCCN(C(C)=O)c1ccc2c(c1)C1CC2CCN1C(=O)OCc1ccccc1 (centres undefined)	3.7µM	/	2.1µM	.	.	13µM
COc1cc(OC)cc(C(=O)Nc2ccc(-c3nc4ccccc4s3)cc2C)c1	/	.	/	/	.	.
COCCNC(=S)Nc1ccccn1	.	.	.	.	.	.
COc1ccc(CCNC(=O)CN(c2ccc(OC)c(OC)c2)S(=O)(=O)c2ccc(C)cc2)cc1	.	.	.	.	.	.
CCOC(=O)/C=C1\Nc2ccccc2OC1=O	10µM	.	8.2µM	.	.	.
COc1ccc(S(=O)(=O)NCC(=O)N(CC(=O)NCc2ccco2)Cc2ccccc2)cc1	.	.	.	.	.	.
CCN(CC)C(=O)[C@H]1CC(CC(=O)NCCC2=CCCCC2)C(=O)N2CCc3c([nH]c4ccccc34)[C@]12C (some centres undefined)	23.1µM	.	23.1µM	.	.	?
CCC(C)CCN1C(Nc2ccccc2)=NC[C@@H]1C (some centres undefined)	12µM	/	?	.	.	.
COc1ccc(CCNC2CC(=O)N(CCc3ccccc3)C2=O)cc1 (centres undefined)	.	.	.	.	.	?
O=C(NCC1CCCO1)c1cc2c([nH]c3ccccc32)c(-c2cccc(Cl)c2)n1 (centres undefined)	2.31µM	/	4.11µM	-65.4	.	?
COc1cc(-c2c(CCO)sc3ccccc23)cc(OC)c1OC	6.5µM	/	6.5µM	.	/	/
CCC1=NN(C(=O)c2ccc(C)cc2)C(O)(c2ccc(Br)cc2)C1 (centres undefined)	?	.	?	.	.	.
CCOCCc1nnc(NC(=O)CCC2CCCCC2)s1	.	.	.	.	.	.
COc1ccccc1C(=O)NC(=S)Nc1ccc(N2CCN(C(=O)c3ccco3)CC2)cc1	15µM	.	?	?	.	.
Cc1ccccc1CNC(=O)CCCn1c(=O)c2cccn2c2cccnc21	?	.	?	/	.	.
N/N=C(\Cc1cscn1)c1ccc(O)cc1O	?	.	.	.	.	.
O=C(C1CCCCC1)N1CCC(CO)(Cc2ccccc2Cl)CC1	21µM	.	?	?	.	.
SMILES	DT40 TDP1 no CPT	TDP1 inh	DT40 TDP1 CPT	IL-1B inflam inh	HepG2 viability	TGFb SMAD3 inh
CCOC(=O)c1c(C)n(C)c2ccc(O)c(S(=O)(=O)c3ccccc3)c12	.	.	.	.	.	.
Cc1ccc(OCC(=O)Nc2nonc2-c2ccc(Br)cc2)cc1C	?	.	?	/	.	?
COc1ccc(Nc2cc(C)nc(NCc3ccccc3)n2)cc1	4.6µM	.	5.2µM	-99	.	13µM
CCOC(=O)Cc1csc(NC(=O)c2ccc(C)cc2)n1	?	.	.	.	.	.
CCOC(=O)Cc1cc(C(=O)Nc2ccc(Br)cc2)sc1-c1ccc(C)cc1	21µM	.	?	/	.	?
CC(C)=CCC/C(C)=C/CO/N=C1/C[C@@H](O)[C@@H](O)[C@@H]2[C@@H]3C(=O)N(C[C@@H]4CCCO4)C(=O)[C@H]3CC[C@@H]12	/	.[21 µM]	/	/	/	/
Oc1ccc(Br)cc1C1C=C(c2ccc3c(c2)OCO3)NC(c2cccc(F)c2)N1 (centres undefined)	/	.	/	/	.	?
CCN(CC)c1ccc(C(=O)OCC(=O)Nc2ccccc2-c2ccccc2)cc1	18µM	.	?	.	.	.
CCCCCCCCN1C(=O)[C@H](CC(=O)N2CCSCC2)C[C@@]2(C(=O)OC)CC(C)(C)CC=C12	16µM	/	?	.	/	/
CC(=O)Nc1ccc(S(=O)(=O)NNc2cccc(C)c2)cc1	?	/	23µM	.	.	.
Cc1cccc(CSc2nc3cccnc3n2Cc2ccc(C(=O)NCc3ccco3)cc2)c1	?	.	?	/	.	?
CCn1c(=O)c(C(=O)NNC(=O)c2ccc(Cl)cc2Cl)c(O)c2ccccc21	?	.	?	.	.	.
Cc1ccc(-n2cc(-c3ccccc3)c3c(N4CCCCC4)ncnc32)cc1	23.1µM	.	20.6µM	/	.	.
COc1ccccc1Cc1c(-c2ccco2)nc2cc(C)c(Br)c(C)n12	23µM	/	?	.	/	/
Cc1ccnc(NC(=O)C(C)N2C(=O)c3ccccc3S2(=O)=O)c1 (centres undefined)	.	/	.	.	.	.
Fc1ccc(CCNC(=S)Nc2ccc(F)cc2)cc1	18.4µM	.	?	.	.	.
NC(=O)[C@@H]1CCCN1C(=O)CCN1Cc2ccccc2OC(c2ccccc2F)C1 (some centres undefined)	.	/	.[9.04 µM]	/	/	/
COc1ccccc1CNC(=O)CN1C(=O)NC2(CCCCCC2)C1=O	.	.	.	.	.	.
COc1ccc(-c2cc(CNc3nc(NC(C)C)nc4cc(-c5ccccc5)sc34)on2)cc1	3.66µM	/	4.11µM	-107.0	.	?
CCOC(=O)c1[nH]c2c(c1Cc1ccccc1OC)C(=O)CC(c1ccc(OCC)cc1)C2 (centres undefined)	9.2µM	.	8.2µM	/	.	.
O=C(c1ccco1)N1CCN(C(=O)N2c3ccccc3Sc3ccccc32)CC1	0.63µM	.	0.23µM	.	.	?
COCCN1C(=O)/C(=C/c2ccc(OCc3ccc(C(=O)O)cc3)c(OC)c2)SC1=Nc1ccccc1	20.6µM	.	23.1µM	.	.	.

Bioassay records from PubChem.
